# Test results as given in article PMC11995724, “Antibiotic target discovery by integrated phenotypic and activity-based profiling of electrophilic fragments” (Cell chemical biology, 2025).
# Hit rate of the full screen: of about 3,200 compounds, about 75 (2%) showed an effect of 50% or more. This excerpt belongs to a sample that is enriched for strong results.
# Tested on: T1, S. aureus MSSA476
# T1 construct: MSSA476
# Set-up: species or system S. aureus MSSA476 (TSB) or V. cholerae SAD30 (LB); 384-well bacterial growth screen at 25 uM, OD600 relative to DMSO control
# Conditions: relative growth, OD600, TSB; 25 µM; inhibitor
row,SMILES,% of control remaining
1,"N#CC(C(=O)CCl)=C1NC2=C(CCc3ccccc32)S1 [10-N10, 4-chloro-2-{1H,2H,4H,5H-naphtho[1,2-d][1,3]thiazol-2-ylidene}-3-oxobutanenitrile]",59.6875%
2,"C=CC(=O)NCC1=NOCC1 [3-G16, N-[(4,5-dihydro-1,2-oxazol-3-yl)methyl]prop-2-enamide]",95.7771%
3,"Cc1cccc(N(Cc2ccccc2)C(=O)CCl)c1 [6-O07, N-benzyl-2-chloro-N-(3-methylphenyl)acetamide]",98%
4,"O=C1C=CC(=O)N1CCc1ccc(F)cc1 [10-C21, 1-[2-(4-fluorophenyl)ethyl]-2,5-dihydro-1H-pyrrole-2,5-dione]",70.9375%
5,"Cn1c(-c2ccccc2)c(C(=O)CCl)c2ccccc21 [10-N04, 2-chloro-1-(1-methyl-2-phenyl-1H-indol-3-yl)ethan-1-one]",49.0625%
6,"O=C(CCl)NC1CC(=O)N(c2cccc(C(F)(F)F)c2)C1 (centres unmarked) [5-E09, 2-chloro-N-{5-oxo-1-[3-(trifluoromethyl)phenyl]pyrrolidin-3-yl}acetamide]",113.661%
7,"O=C1C=CC(=O)N1c1ccc(F)cc1 [10-M10, 1-(4-fluorophenyl)-2,5-dihydro-1H-pyrrole-2,5-dione]",118.75%
8,"Cc1cc(C)cc(-n2c(C)cc(C(=O)CCl)c2C)c1 [10-E04, 2-chloro-1-[1-(3,5-dimethylphenyl)-2,5-dimethyl-1H-pyrrol-3-yl]ethan-1-one]",128.438%
9,"Cc1cc(C(=O)CCl)c(C)n1Cc1ccccc1 [10-M14, 1-(1-benzyl-2,5-dimethyl-1H-pyrrol-3-yl)-2-chloroethan-1-one]",143.438%
10,"CN(CC(=O)Nc1ccccc1Cl)C(=O)CCl [4-D05, 2-chloro-N-{[(2-chlorophenyl)carbamoyl]methyl}-N-methylacetamide]",122.344%
11,"CNS(=O)(=O)c1cc(NC(=O)CCl)ccc1C [6-M07, 2-chloro-N-[4-methyl-3-(methylsulfamoyl)phenyl]acetamide]",112.341%
12,"Cn1c(=O)oc2cc(C(=O)CCl)ccc21 [10-F07, 6-(2-chloroacetyl)-3-methyl-2,3-dihydro-1,3-benzoxazol-2-one]",93.125%
13,"O=C1C=CC(=O)N1c1ccc(OC(F)(F)F)cc1 [10-J19, 1-[4-(trifluoromethoxy)phenyl]-2,5-dihydro-1H-pyrrole-2,5-dione]",5.9375%
14,"Cc1nn(C)c(C)c1NC(=O)C(C)Cl (centres unmarked) [6-C07, 2-chloro-N-(1,3,5-trimethyl-1H-pyrazol-4-yl)propanamide]",84.6829%
15,"O=CN1CCc2cc(C(=O)CCl)ccc21 [10-K20, 5-(2-chloroacetyl)-2,3-dihydro-1H-indole-1-carbaldehyde]",102.813%
16,"COc1ccc(C(=O)CCl)c(OC)c1 [10-G18, 2-chloro-1-(2,4-dimethoxyphenyl)ethan-1-one]",124.375%
17,"CC(=O)N1c2ccc(C(=O)CCl)cc2CC1C (centres unmarked) [10-I20, 1-(1-acetyl-2-methyl-2,3-dihydro-1H-indol-5-yl)-2-chloroethan-1-one]",66.25%
18,"C=CC(=O)NCC1(OC)CCC(C)CC1 (centres unmarked) [1-P08, N-[(1-methoxy-4-methylcyclohexyl)methyl]prop-2-enamide]",89.3187%
19,"O=C(CCl)c1ccc2[nH]c(=O)[nH]c2c1 [10-I14, 5-(2-chloroacetyl)-2,3-dihydro-1H-1,3-benzodiazol-2-one]",100.313%
20,"CC(=O)N(C)Cc1ccc(C(=O)CCl)cc1 [10-H04, N-{[4-(2-chloroacetyl)phenyl]methyl}-N-methylacetamide]",111.875%
21,"CSc1cccc(-n2c(C)cc(C(=O)CCl)c2C)c1 [10-J16, 2-chloro-1-{2,5-dimethyl-1-[3-(methylsulfanyl)phenyl]-1H-pyrrol-3-yl}ethan-1-one]",12.8125%
22,"C=CC(=O)N1CCCC1c1nc(N(C)C)no1 (centres unmarked) [2-C21, 1-{2-[3-(dimethylamino)-1,2,4-oxadiazol-5-yl]pyrrolidin-1-yl}prop-2-en-1-one]",104.439%
23,"O=C1C=CC(=O)N1c1ccc(OC(F)F)cc1 [10-P11, 1-[4-(difluoromethoxy)phenyl]-2,5-dihydro-1H-pyrrole-2,5-dione]",110.313%
24,"C=CC(=O)NC(C)c1cnc(C(F)(F)F)s1 (centres unmarked) [2-A05, N-{1-[2-(trifluoromethyl)-1,3-thiazol-5-yl]ethyl}prop-2-enamide]",119.06%
25,"CN(c1ccc(C(=O)CCl)cc1)S(C)(=O)=O [10-F19, N-[4-(2-chloroacetyl)phenyl]-N-methylmethanesulfonamide]",-0.3125%
26,"Cc1cc(C(=O)CCl)c(C)n1CCc1ccc(Cl)cc1 [10-N16, 2-chloro-1-{1-[2-(4-chlorophenyl)ethyl]-2,5-dimethyl-1H-pyrrol-3-yl}ethan-1-one]",5.9375%
27,"Cc1cc(C(=O)CCl)c(C)n1-c1ccc(C(C)C)cc1 [10-J12, 2-chloro-1-{2,5-dimethyl-1-[4-(propan-2-yl)phenyl]-1H-pyrrol-3-yl}ethan-1-one]",5.3125%
28,"O=C(CCl)c1cc2c3c(c1)CC(=O)N3CCC2 [10-G16, 6-(2-chloroacetyl)-1-azatricyclo[6.3.1.0,4,12]dodeca-4(12),5,7-trien-2-one]",130.938%
29,"N#CC(=Cc1cc(F)ccc1F)C(=O)NC1CCCCC1 [8-G08, 2-cyano-N-cyclohexyl-3-(2,5-difluorophenyl)prop-2-enamide]",64.3983%
